This note sets out measurements from PubChem BioAssay AID1725 (National Center for Advancing Translational Sciences (NCATS), 2009).

Each structure is given as a SMILES string. The list shows a part of the results. Records with an inconclusive call do not appear. A number with no mark means an inactive call. The source made the active and inactive calls. The call rests on the fitted dose curve; in most records, active means well fitted inhibition curve with a large enough effect; inconclusive means small, poorly fitted or top-dose-only effect, or effect the other way; inactive means no such curve, though single readings can be large or run the other way.

This assay in a line: Confirmation Concentration-Response Assay for Inhibitors of the ERK Signaling Pathway using a Homogeneous Screening Assay; Stimulation with EGF. As to conditions: HEK293 EGF-stimulated ERK phosphorylation, AlphaScreen; series mostly up to 57.5 µM; activity change, negative = inhibition: at the top concentration. The text has this: qHTS Assay for Inhibitors of the ERK Signaling Pathway using a Homogeneous Screening Assay
NIH Chemical Genomics Center [NCGC]
NIH Molecular Libraries Screening Centers Network [MLSCN]
Assay Submitter (PI): Dr. Wei Zheng, NCGC/NIH
The Ras/extracellular-signal-regulated kinase (ERK) mitogen activated protein (MAP) kinase signaling pathway (ERK1/2 cascade) plays is a key role in transmitting signals from the cell surface to the nucleus (Nishida and Gotoh 1993; Chang and Karin, 2001). The cascade is initiated by the small G-protein Ras, which recruits Raf […], where activation occurs. Alternatively, this pathway can be activated by elevating intracellular cAMP.
Activation of the ERK pathway is essential in increased cell division and cell survival. Sustained and constitutive activation of the ERK pathway, however, has been linked to uncontrolled cell proliferation, increased cell survival, and tumor progression. Thus, the ERK has been as an attractive target for cancer chemotherapy in the past few years (Sebolt-Leopold and Herrera, 2004). Given its physiological and pathological importance, assessment of ERK phosphorylation has been broadly performed in both basic research and drug discovery. Most assays for the measurement of ERK phosphorylation use the antibody-based detection methods, such as western blot and ELISA. These assays require multiple reagent additions with cell wash steps and are not suitable for high-throughput screening.
The current cell-based ERK phosphorylation assay was performed using AlphaScreen platform. AlphaScreen is a two bead-based proximity-dependent chemical energy transfer luminescent assay platform. […]
HEK293 cells stably expressing type-1 vasopressin receptor (V1b) were maintained in DMEM medium (Invitrogen, Carlsbad, CA) at 37C under a humidified atmosphere containing 5% CO2 and 95% air. […] The ERK phosphorylation in cells was determined using an AlphaScreen assay kit provided by PerkinElmer. […] AC50 values were determined from concentration-response data modeled with the standard Hill equation. […]
In general terms: Alpha assays give light when donor and acceptor beads are brought close together.
In the case of `CN(C)c1ccc(Nc2c3c4c(cccc4n(C)c2=O)C(=O)c2ccccc2-3)cc1`, the Potency is 11.2 µM (active).
In the case of `CCCNc1ncnc2sc(C)c(C)c12`, the “activity change, negative = inhibition” value is -8.99%.
On to `CN(C)c1cc2c(Nc3ccc4c(cnn4Cc4ccccc4)c3)ncnc2cn1`, for which the Potency was 2.82 µM (active).
